This note sets out measurements from PubChem BioAssay.

For orientation: viability means a per cent measure of how many cells are alive, often set against a control.

Assay [1] is described as follows: P. berghei load reduction in hepatocytes – cell-based, HepG2, luciferase luminescence, HepG2 viability, primary screen (AID 624349; in the data active means parasite load remaining mostly below about 12%, no sharp cut-off; inactive means mostly above about 10%;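 further: 100% = mean of DMSO negative control wells on the same plate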). The following applies: P. berghei liver stage in HepG2, luciferase luminescence, concentration not given here; parasite load remaining: stronger effect = lower value; viability: measured here: HepG2 viability without parasites.
Assay [2] can be described thus: Wnt pathway potentiators raising nuclear beta-catenin – imaging, WNT3A-conditioned medium, mouse C2C12, NPC library, primary screen (AID 1117326; in the data active means nuclear beta-catenin stimulation mostly above about 4.2%, no sharp cut-off; inactive means mostly below about 10%). To be noted: stronger effect = higher value.
Assay [3] in a line: stimulators of insulin release from INS-1E, primary screen, cell-based, 5 mM glucose, NPC library (AID 1117329;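 active means compound raises insulin release from rat beta cells at 5 mM glucose, no numeric limit stated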). To be noted: rat INS-1E insulin secretion, at 10 µM, stronger effect = higher value.
A short description of assay [4]: growth inhibition of GSK3B-pretreated HCT116 cells – cell-based, CellTiter-Glo, 0.2 to 20 µM (AID 1117336;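 active means compounds lowering colon cancer cell viability after pretreatment blocking the GSK3B kinase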). The following applies: HCT116 viability after GSK3B inhibitor, at 20 µM, stronger effect = higher value. (ATP-based viability assays read luminescence as a measure of living cells.)
A short description of assay [5]: inhibition of endothelial tube formation, primary screen, imaging, VEGF stimulated, CD31 staining, tube area, NPC library (AID 1117340;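 active means compound that reduces growth-factor-driven endothelial tube area in a mixed cell culture, no cutoff stated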). To be noted: VEGF-stimulated ADSC/ECFC co-culture, at 10 µM, stronger effect = higher value.
Assay [6] is described as follows: GLP1 release stimulators, primary, NCI-H716, NPC library (AID 1117341;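 active means compound raises GLP1 secretion from the human gut endocrine cells, with no numeric limit stated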). To be noted: NCI-H716 cells, at 10 µM, stronger effect = higher value.
Assay [7] can be described thus: HCT116 colon cancer cell growth inhibition, primary screen, CellTiter-Glo luminescence, NPC library (AID 1117342;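 active means compounds that lower survival of HCT116 colon cancer cells in the luminescence readout, no numeric limit stated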). The following applies: at 20 µM (top of the series).
The nature of assay [8]: reduced SW480 viability measured with CellTiter-Glo, NPC library, primary (AID 1117343;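 active means compounds that lower viability of the colon cancer cells in the luminescence readout, with no numeric limit stated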). The following applies: CellTiter-Glo luminescence; at 20 µM (top of the series) unless noted.
Assay [9] can be described thus: NPC library primary testing for decreased DLD-1 cell viability via CellTiter-Glo (AID 1117346;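 active means compounds that lower survival of DLD-1 colon cancer cells in the luminescence readout, no cutoff given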). To be noted: DLD-1 viability, CellTiter-Glo luminescence; at 20 µM (top of the series).
Assay [10] in a line: viability loss with induced miR-34 in A549 – imaging, A549 dox-inducible miR-34, nuclei and caspase counts, primary screen (AID 1347080). The following applies: A549 miR-34 inducible, Hoechst nuclei count, 48 h.
Assay [11] can be described thus: blockers of cellular phospholipid synthesis – cell-based, LOPAC library, screen 4, primary screen (AID 1347384; call rule not given here). The following applies: animal cells, phospholipid biosynthesis inhibition screen; at 10 µM.
The nature of assay [12]: MELAS cybrid and Rieske KO viability enhancers – cell-based, MELAS cybrids, Rieske KO mouse fibroblasts, CellTiter-Glo, primary screen (AID 1508586;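 active means mean z-score across replicates of 1.96 or higher in either the MELAS or the Rieske mutant cell line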;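 further: z relative to plate mean and SD of compound and empty wells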). To be noted: low glucose.
Assay [13] in a line: galactose survival enhancers in mitochondrial complex I cybrids – cell-based, galactose medium, ATP luminescence, primary screen (AID 1645843;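 active means z-score of at least 1.8 in each of two replicates, scored against plate mean and spread of sample wells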;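 further: positive z means more ATP and so rescue of galactose-driven cybrid death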). The following applies: complex I mutant cybrid cells, 72 h, stronger effect = higher value.
Setting [14] is: stronger effect = lower value, cell number ratio, induced over uninduced.
The mark [15] stands for this setting: measured here: relative caspase fold change +Dox/-Dox.
[16] abbreviates: measured here: total cells with miR-34 induction, stronger effect = lower value.
[17] abbreviates: measured here: total cells without miR-34 induction.
Where [18] appears, read: MELAS cybrid survival, CellTiter-Glo 48 h, stronger effect = higher value.
Setting [19] is: Rieske KO mouse fibroblast survival, CellTiter-Glo 72 h.

Molecules are shown by their SMILES. Where “and” joins values, the source holds several entries; their conditions need not be identical. Equal entries are not always repeated. Calls of active or inactive are those of the source.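 How the source made its calls, unless noted: active means compounds whose cell count with miR-34 switched on is under 0.7 times the count with it off; inactive means the rest.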

Take `C(=C\c1ccccc1)/CN1CCN(C(c2ccccc2)c2ccccc2)CC1`: the parasite load remaining in assay [1] was 32.6% (inactive) and 111% (inactive). Further, in assay [1], the viability was 52.6% and 87.5%. Also, the nuclear beta-catenin stimulation was 1.7% (inactive) in [2] (at 10 µM) and 0.3% in assay [2] (stimulation, at 2 µM). Further, the insulin secretion stimulation in assay [3] is -1.8% (inactive). Moreover, the viability decrease in [4] is 88.8% (active). Also, the tube area decrease in [5] is 26.3% (inactive). Moreover, the GLP1 secretion stimulation in assay [6] was -2.7% (inactive). For the same molecule, the inhibition of viability in assay [7] was 84.4% (active). For the same molecule, the results for the viability decrease (inhibition) in assay [8] and in [9] were 97.3% (active) and 99.3% (active), respectively. Also, the fold change in [10] (setting [14]) was 0.969 (inactive) and 0.928 (inactive); in [10] (setting [15]), 1.77 and 1.18. The cell count in [10] (setting [16]) is 7700 and 8780; in assay [10] (setting [17]), 7950 and 9460. In addition, the result in assay [11] was inactive. For the same molecule, the z-score in assay [12] (setting [18]) is 0.0624 (inactive); in assay [12] (setting [19]) it was -0.105; in [13] it was -0.01 (inactive).

In the case of `COc1cc(C)c(C=CC(C)=CC=CC(C)=CC(=O)O)c(C)c1C`, the nuclear beta-catenin stimulation in [2] (at 10 µM) is 1% (inactive); in [2] (stimulation, at 2 µM), 1.9%. The insulin secretion stimulation in assay [3] is 2.8% (inactive). For the same molecule, the viability decrease in assay [4] was 61.5% (active). Further, in assay [5], the tube area decrease is 45.4% (active). Besides, the GLP1 secretion stimulation in [6] was -3.9% (inactive). Besides, in [7], the inhibition of viability was 52.1% (active). Also, the viability decrease (inhibition) was 70.9% (active) in assay [8] and 78.6% (active) in assay [9]. Moreover, the values for the fold change in assay [10] (setting [14]) and in assay [10] (setting [15]) were 0.847 (inactive) and 1.06, respectively. The values for the cell count in [10] (setting [16]) and in [10] (setting [17]) were 6840 and 8080, respectively. Besides, the z-score in [12] (setting [18]) is -0.108 (inactive); in assay [12] (setting [19]), 0.793.

As to `CC(=O)[C@@]1(O)CC[C@H]2[C@@H]3CCC4=CC(=O)CC[C@]4(C)[C@H]3CC[C@@]21C`, the parasite load remaining in [1] is 0.96% (inactive). For the same molecule, in assay [1], the viability is 66%. Further, the nuclear beta-catenin stimulation is 1.2% (inactive) in assay [2] (at 10 µM) and 2.3% in assay [2] (stimulation, at 2 µM). In assay [3], the insulin secretion stimulation was 0.95% (inactive). Moreover, the viability decrease in assay [4] was 14.3% (inactive). The tube area decrease in [5] is -5.3% (inactive). For the same molecule, the GLP1 secretion stimulation in assay [6] was 2% (inactive). Also, in assay [7], the inhibition of viability is 20.1% (inactive). The viability decrease (inhibition) in assay [8] was 10.2% (inactive); in assay [9], -4.1% (inactive). Further, the fold change is 0.967 (inactive) and 0.853 (inactive) in assay [10] (setting [14]); 1.72 and 1.68 in assay [10] (setting [15]). In addition, the cell count was 8400 and 8890 in assay [10] (setting [16]); 8690 and 10400 in assay [10] (setting [17]). For the same molecule, the molecule was classed as inactive in [11]. In addition, the z-score is -0.428 (inactive) in assay [12] (setting [18]); 0.151 in assay [12] (setting [19]); -0.055 (inactive) and -1.24 (inactive) in [13].

For the molecule `O=c1[nH]c(=O)n([C@H]2C[C@H](O)[C@@H](CO)O2)cc1Br`, the nuclear beta-catenin stimulation was 0.6% (inactive) in assay [2] (at 10 µM) and -1.1% in assay [2] (stimulation, at 2 µM). Further, the insulin secretion stimulation in assay [3] was 0.6% (inactive). The viability decrease in [4] is 17.6% (inactive). Besides, the tube area decrease in assay [5] was 54.6% (active). Further, the GLP1 secretion stimulation in assay [6] was 0.6% (inactive). Moreover, the inhibition of viability in assay [7] was 14.8% (inactive). The viability decrease (inhibition) in assay [8] was 18.4% (inactive); in assay [9], 34.2% (inactive). Moreover, the fold change in assay [10] (setting [14]) is 0.769 (inactive); in assay [10] (setting [15]), 2.25. Moreover, the cell count in assay [10] (setting [16]) stood at 7520; in assay [10] (setting [17]), 9790. Moreover, the outcome in [11] was inactive. The z-score in assay [13] was 5.63 (active).

On to `CCNC(=O)N1CCN(CCCC(c2ccc(F)cc2)c2ccc(F)cc2)CC1`, for which the nuclear beta-catenin stimulation was 0.3% (inactive) in assay [2] (at 10 µM) and -1.1% in [2] (stimulation, at 2 µM). The insulin secretion stimulation in assay [3] is 1.1% (inactive). In addition, the viability decrease in assay [4] was 50.7% (active). Further, in assay [5], the tube area decrease is 17.1% (inactive). Further, the GLP1 secretion stimulation in [6] is 7.1% (inactive). The inhibition of viability in assay [7] was 85.2% (active). In addition, the viability decrease (inhibition) in assay [8] was 119% (active); in assay [9], 57.7% (active). The fold change in assay [10] (setting [14]) was 0.987 (inactive); in assay [10] (setting [15]), 1.62. Further, the cell count in [10] (setting [16]) was determined as 6860; in [10] (setting [17]), 6940. Moreover, in assay [11], the molecule was classed as inactive. For the same molecule, the z-score in assay [13] is -1.42 (inactive).
